These results are taken from PubChem BioAssay (NCI).

The panel holds about 83,000 compounds, 20% with a hit somewhere; the sample as a whole holds those more often.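 Negative percent growth values reflect cell death: -40 means 40% of the cells present at the start died, and -100 means all died.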 Unmarked numbers belong to inactive results. The source made the active and inactive calls. How the source made its calls: active means growth percent below 10; inactive means the rest.

The first assay relates to U251 CNS. Description: NCI-60 one-dose screen, 48 h (100 = growth as untreated, 0 = no growth, -100 = all killed). Conditions: 10 µM unless noted.
In the case of `COc1cc2oc(-c3cccc(NC(=O)c4cc(NC(=O)[C@H](C)NC(=O)OC(C)(C)C)ccc4C)c3)cc(=O)c2c(OC)c1OC`, the growth is 53.5%. On the same count and under the same terms, in the case of `C/C(=C(/C)C1CC1CCN(C(=O)c1ccc([N+](=O)[O-])cc1)S(=O)(=O)c1ccc(C)cc1)C1CCCCC1` (stereo not drawn) it was 94.7%; in that of `CN1CCN(c2nc(-c3cnc4ccccc4n3)cc3ccccc23)CC1`, 68%. With `CCNC(=O)Oc1ccc(/C(=C(/C)c2ccccc2)c2ccc(OCCN3CCCC3)cc2)cc1`, the growth is 58.6%. On the same count and under the same terms, to `O=C(CSc1nnc(-c2cccs2)n1-c1ccccc1)Nc1ccc(F)cc1` belongs 99.5%; to `NS(=O)(=O)Oc1ccc2nc(Nc3ccc(F)c(F)c3)ccc2c1`, 91.9%; to `C#C[C@]1(O)CC[C@H]2[C@@H]3CC=C4c5sc(Nc6cccc(C)n6)nc5CC[C@]4(C)[C@H]3CC[C@@]21C`, 6.3% (active). The same measure, in the same setting: to `COc1ccc([C@H]2[C@H](O)C(=O)N2c2cc(OC)c(OC)c(OC)c2)cc1O` belongs 1.09% (active); to `COc1cc(-c2nc(SCc3ccc(C)cc3)[nH]c(=O)c2C#N)ccc1OCc1ccccc1`, 102%. Regarding `CCOC(=O)Nc1cccc(-n2cnc3cc(-c4ccc(O)cc4)ccc32)c1`, the growth is 19.1%. Still for that read-out and setting: in the case of `COc1cc(O)c2c(c1)[C@H]1O[C@@H]1C[C@H](O)[C@H](O)C(=O)/C=C\C[C@H](C)OC2=O` it was 72.4%; in that of `CN1CCN(c2ccc(C(=O)/C=C/c3ccc(Cl)c(C(F)(F)F)c3)cc2)CC1`, 38.4%. For the compound `Cc1ccccc1NC1CC(=O)N(c2ccc(Cl)cc2Cl)C1=O` (stereo not drawn), the growth is 99.5%.

Take `C/C(=C(/c1ccc(O)cc1)c1ccc(OCCN(C)C)cc1)c1ccc(Cl)cc1`: the growth is 35.3%. For `C=CCn1c(SCC(=O)Nc2cccc(C(=O)/C=C/c3ccc(Cl)cc3)c2)nc2ccccc2c1=O`, the growth is 90.7%. For `Cc1nn(-c2ccc(Br)cc2)c2nc(CCl)[nH]c(=O)c12`, the growth was 98.5%. The same measure, in the same setting: to `Cc1cc2nc(C(Cl)Cl)nc(-c3ccco3)n2n1` belongs 53.8%. Regarding `C=CCn1c(SCC(=O)c2ccc(OC)cc2)nnc1-c1ccc(OC)cc1`, the growth is 102%.

Regarding `ClC(Cl)c1nc(-c2cccs2)n2nc(-c3ccccc3)cc2n1`, the growth was -9.39% (active). Still for that read-out and setting: in the case of `COc1cc2c3c(n(CCCNC4CCCCC4)c(=O)c2cc1OC)-c1cc2c(cc1C3=O)OCO2` it was -91.1% (active). Take `C#CCOc1ccc(/C=N/Nc2nc(-c3cc(Cl)ccc3Cl)cs2)cc1`: the growth was 98.6%. `CS(=O)(=O)c1ccc2c(c1)c1c(n2S(=O)(=O)c2ccc(Cl)cc2)CCCC1`: the growth was 25.6%.

For the compound `CC(=O)NC(C)(C)C(=O)N1CCC[C@H]1C(=O)NC(C)(C)C(=O)N[C@@H](C)C(=O)NC(C)(C)C(=O)NC(C)(C)C(=O)N[C@@H](CCC(N)=O)C(=O)NC(C)(C)C(=O)N[C@H](C(=O)NC(C)(C)C(=O)NCC(=O)N[C@@H](CC(C)C)C(=O)NC(C)(C)C(=O)N1CCC[C@H]1C(=O)N[C@H](C(=O)NC(C)(C)C(=O)NC(C)(C)C(=O)N[C@@H](CCC(N)=O)C(=O)N[C@@H](CCC(N)=O)C(=O)N[C@H](CO)Cc1ccccc1)C(C)C)C(C)C`, the growth is 21.8% [4.25 µM].

As to `Cc1cn(-c2cc(NC(=O)c3cncc(C#Cc4cnc5ccc(O[C@@H]6CCOC6)nn45)c3)cc(C(F)(F)F)c2)cn1`, the growth is -96.6% (active). As to `O=C(O)CNS(=O)(=O)c1ccc(Oc2ccc(S(=O)(=O)NCC(=O)O)cc2)cc1`, the growth was 99.3%.

Another assay concerns PC-3 prostate. The assay is described as above. Conditions: 10 µM unless noted.
For `Clc1ccccc1/C=C/c1nn2c(-c3ccncc3)nnc2s1`, the growth is 97.2%. Still for that read-out and setting: in the case of `COc1ccc(/C=N/Nc2nc(Nc3ccccc3)nc(Nc3ccc(S(N)(=O)=O)cc3)n2)cc1` it was 75.8%.

As to `CS(=O)c1nccc(-c2c(-c3ccc(F)c(OCc4ccccc4)c3)nc3sccn23)n1` (stereo not drawn), the growth is 54.1%.

As for `COc1ccc(-c2cc(-c3cccc4ccccc34)n3c(n2)nc2ccccc23)cc1`, the growth is 35.8%. Same read-out and setting: in the case of `COc1ccc2c(c1)c(-c1nn3c(=O)cc(-c4ccccc4)nc3s1)cn2C` it was 32.4%; in that of `CC1(C)CC[C@]2(C(=O)N3CCCNCC3)CC[C@]3(C)C(=CC[C@@H]4[C@@]5(C)CCC(=O)C(C)(C)[C@@H]5CC[C@]43C)[C@H]2C1`, 88.2%. On the same count and under the same terms, to `CCOC(=O)C1=C(C)Nc2nnc(Nc3ccccc3)n2C1c1ccccc1` (stereo not drawn) belongs 73.5%.

With `Cc1nc(-c2cc3ccccc3c(N3CCN(C)CC3)n2)cs1`, the growth was 86.8%. On the same count and under the same terms, in the case of `Nc1n[nH]c2cccc(C#Cc3cccc(NC(=O)c4cccc(OC(F)(F)F)c4)c3)c12` it was 68.3%; in that of `COc1c([C@@H](CC(C)C)OC(C)=O)ccc2c1C(=O)OCc1cc(C)cc(O)c1O2`, 29.8%; in that of `O=C1CSC(=O)N1Cc1cc2ccccc2nc1Cl`, 96.8%. On the same count and under the same terms, in the case of `O=C1Nc2ccc(Cl)cc2/C1=C/c1ccc(OCc2ccc(Br)cc2F)cc1` it was 93%; in that of `COc1cc2oc(-c3cccc(NC(=O)c4cc(NC(=O)[C@H](C)N)ccc4Cl)c3)cc(=O)c2c(OC)c1OC`, 81.2%; in that of `COc1cc2oc(-c3cccc(NC(=O)c4cc(NC(=O)[C@H](C)NC(=O)OC(C)(C)C)ccc4C)c3)cc(=O)c2c(OC)c1OC`, 68.8%. The same measure, in the same setting: in the case of `C/C(=C(/C)C1CC1CCN(C(=O)c1ccc([N+](=O)[O-])cc1)S(=O)(=O)c1ccc(C)cc1)C1CCCCC1` (stereo not drawn) it was 85.4%; in that of `CN1CCN(c2nc(-c3cnc4ccccc4n3)cc3ccccc23)CC1`, 70.8%. As to `CCNC(=O)Oc1ccc(/C(=C(/C)c2ccccc2)c2ccc(OCCN3CCCC3)cc2)cc1`, the growth is 64.2%. Still for that read-out and setting: in the case of `O=C(CSc1nnc(-c2cccs2)n1-c1ccccc1)Nc1ccc(F)cc1` it was 99%. Same read-out and setting: in the case of `NS(=O)(=O)Oc1ccc2nc(Nc3ccc(F)c(F)c3)ccc2c1` it was 90.6%; in that of `C#C[C@]1(O)CC[C@H]2[C@@H]3CC=C4c5sc(Nc6cccc(C)n6)nc5CC[C@]4(C)[C@H]3CC[C@@]21C`, -1.41% (active); in that of `COc1ccc([C@H]2[C@H](O)C(=O)N2c2cc(OC)c(OC)c(OC)c2)cc1O`, 8.59% (active).

`COc1cc(-c2nc(SCc3ccc(C)cc3)[nH]c(=O)c2C#N)ccc1OCc1ccccc1`: the growth was 107%.

With `CCOC(=O)Nc1cccc(-n2cnc3cc(-c4ccc(O)cc4)ccc32)c1`, the growth is 29.9%. On the same count and under the same terms, in the case of `COc1cc(O)c2c(c1)[C@H]1O[C@@H]1C[C@H](O)[C@H](O)C(=O)/C=C\C[C@H](C)OC2=O` it was 66.8%; in that of `CN1CCN(c2ccc(C(=O)/C=C/c3ccc(Cl)c(C(F)(F)F)c3)cc2)CC1`, 43.4%. Still for that read-out and setting: to `Cc1ccccc1NC1CC(=O)N(c2ccc(Cl)cc2Cl)C1=O` (stereo not drawn) belongs 97.2%. Regarding `C/C(=C(/c1ccc(O)cc1)c1ccc(OCCN(C)C)cc1)c1ccc(Cl)cc1`, the growth is 52.1%. Same read-out and setting: in the case of `C=CCn1c(SCC(=O)Nc2cccc(C(=O)/C=C/c3ccc(Cl)cc3)c2)nc2ccccc2c1=O` it was 89%; in that of `Cc1nn(-c2ccc(Br)cc2)c2nc(CCl)[nH]c(=O)c12`, 96.4%. Same read-out and setting: to `Cc1cc2nc(C(Cl)Cl)nc(-c3ccco3)n2n1` belongs 73%; to `C=CCn1c(SCC(=O)c2ccc(OC)cc2)nnc1-c1ccc(OC)cc1`, 99.6%; to `ClC(Cl)c1nc(-c2cccs2)n2nc(-c3ccccc3)cc2n1`, -32.3% (active). Still for that read-out and setting: in the case of `COc1cc2c3c(n(CCCNC4CCCCC4)c(=O)c2cc1OC)-c1cc2c(cc1C3=O)OCO2` it was -83.6% (active); in that of `C#CCOc1ccc(/C=N/Nc2nc(-c3cc(Cl)ccc3Cl)cs2)cc1`, 87.1%; in that of `CS(=O)(=O)c1ccc2c(c1)c1c(n2S(=O)(=O)c2ccc(Cl)cc2)CCCC1`, 30.7%. Consider `CC(=O)NC(C)(C)C(=O)N1CCC[C@H]1C(=O)NC(C)(C)C(=O)N[C@@H](C)C(=O)NC(C)(C)C(=O)NC(C)(C)C(=O)N[C@@H](CCC(N)=O)C(=O)NC(C)(C)C(=O)N[C@H](C(=O)NC(C)(C)C(=O)NCC(=O)N[C@@H](CC(C)C)C(=O)NC(C)(C)C(=O)N1CCC[C@H]1C(=O)N[C@H](C(=O)NC(C)(C)C(=O)NC(C)(C)C(=O)N[C@@H](CCC(N)=O)C(=O)N[C@@H](CCC(N)=O)C(=O)N[C@H](CO)Cc1ccccc1)C(C)C)C(C)C`, for which the growth was 14.9% [4.25 µM]. Regarding `Cc1cn(-c2cc(NC(=O)c3cncc(C#Cc4cnc5ccc(O[C@@H]6CCOC6)nn45)c3)cc(C(F)(F)F)c2)cn1`, the growth was -0.613% (active). With `O=C(O)CNS(=O)(=O)c1ccc(Oc2ccc(S(=O)(=O)NCC(=O)O)cc2)cc1`, the growth was 98.6%.
